Test results reported in PubChem BioAssay (NCATS).
Results filed as inconclusive are left out. Where a call stands in place of a potency, no number is given. Active and inactive are the calls of the source. Calls come from the whole dose curve; as a rule, active = well fitted inhibition curve with a large enough effect; inconclusive = small, poorly fitted or top-dose-only effect; inactive = no such curve, though single readings can be large or run the other way.

What follows are compounds tested on Zika virus NS2B-NS3 protease (unlinked complex) (assay: Primary screen GU Rhodamine qHTS for Zika virus inhibitors: Unlinked NS2B-NS3 protease assay (AID 1347159; note: nearly all actives have a fitted effect of over 60% in size)). Conditions: Recombinant ZIKV NS2B-NS3 protease, Rhodamine110 substrate fluorescence; series mostly up to 107 µM.
Description: Avindra Nath, Ph.D., National Institute of Neurological Disorders and Stroke (NINDS), Bethesda, MD
Radhakrishnan Padmanabhan, Ph.D., Georgetown University (GU), Washington D.C.
Zika Virus causes congenital defects, including microcephaly and is associated with Guillain-Barre syndrome, eningoencephalitis and myelitis in infected adult. […] Using a target-based approach, we hope to establish a screening paradigm to uncover novel, cell-active NS2B-NS3 protease (Zika Virus) specific inhibitors from NCATS' collection of small molecules using qHTS.
Four assay panel was created to identify potential Zika Virus inhibitors. Namely, (1) GU unlinked NS2B-NS3 AMC tagged protease qHTS, (2) GU unlinked NS2B-NS3 Rhodamine tagged protease qHTS, (3) NINDS linked NS2B-NS3 AMC tagged protease qHTS, (4) NINDS linked NS2B-NS3 Rhodamine tagged protease qHTS. Active compounds were re-acquired and re-screened to confirm inhibition. Inhibitors were further screened against various confirmatory and counterscreens in dose response format.
Early Translation Branch (ETB)
National Center for Advancing Translational Sciences (NCATS), Rockville, MD
National Institute of Health (NIH), Bethesda, Maryland
Padmanabhan lab provided the NS2B hydrophilic domain and NS3 protease domain in a noncovalent complex used for the unlinked assay. Control compound aprotinin is obtained from Thermo Scientific (#78432; Waltham, Massachusetts). Rhodamine110 substrate ([N-Cbz]-Nle-Lys-Arg-Arg-Rhod110-Arg-Arg-Lys-Nle-[N-Cbz]) was purchased from either Genscript or Bachem.
1536-well Protease (Rhodamine110 Substrate) Assay:
Briefly, 3 microL of enzyme (25 nM final concentration), in assay buffer (10 mM Tris-HCl pH 8.0 with 0.01% Tween 20) were dispensed into a 1,536-well solid-bottom black plate (Greiner Bio One, Monroe, NC). Twenty-three nL of compounds (final concentration range 7.28 nM to 114 microM) or control Aprotinin (final concentration range 3.47 nM to 114 microM) were transferred via Wako Pin-tool (Wako Automation, Richmond, VA). Samples were incubated (room temperature, protected from light) for 15 minutes followed by a 1 microL Rhodamine110 substrate addition (1.5 microM final concentration). Plates were then immediately read on a ViewLux High-throughput CCD imager (PerkinElmer, Waltham, MA) equipped with FITC fluorescence optics (480(20) nm excitation, 540(25) nm emission), then incubated (room temperature, protected from light) for 15 minutes (~15% conversion). The change in fluorescence intensity over the 15-minute reaction period was normalized against no-inhibitor and no-enzyme controls and the resulting percent inhibition data were fitted to a 4-parameter Hill equation. Aprotinin was used as intraplate control.
Potency is the fitted concentration of half-maximal effect.

Structure (SMILES)	Potency
Cc1ccc(C2(COC(=O)C(C)C)CO2)c(OC(=O)C(C)C)c1 (stereo not given)	inactive
C=C1C(=O)O[C@@H]2[C@H]1[C@H](O)C[C@]1(C)[C@@H](O)CC=C(C)[C@@H]21	inactive
O=C(c1ccc(F)c(F)c1Nc1ccc(I)cc1F)N1CC(O)(C2CCCCN2)C1 (stereo not given)	inactive
CC1(C)SC2C(NC(=O)[C@H](C(=O)O)c3ccsc3)C(=O)N2C1C(=O)O (stereo not given in full)	inactive
C=C1[C@@H](C)[C@H]2[C@H](Cc3c[nH]c4ccccc34)NC(=O)[C@]23C(=O)/C=C/C(=O)[C@H](O)/C(C)=C\[C@@H](C)C/C=C/[C@H]3[C@@H]1O	inactive
CC(=O)N1CCN([C@H]2CCN(C(=O)N(C)[C@H](C)c3cc(C(F)(F)F)cc(C(F)(F)F)c3)[C@@H](c3ccc(F)cc3C)C2)CC1	inactive
COc1ccc(C(=O)N(CCC(C)C)Cc2nc(C)c(C)n2Cc2ccccc2C)c(OC)c1	inactive
O=C(CC1NCCC[C@H]1O)Cn1cnc2cc(Br)c(Cl)cc2c1=O (stereo not given in full)	inactive
O=C(Nc1ncc(SCCN2CCCC2)s1)C1(c2ccc(S(=O)(=O)C3CC3)cc2)CC1C1CCCCC1 (stereo not given)	inactive
C=CC(=O)Nc1cccc(Nc2nc(Nc3ccc(Oc4ccnc(C(=O)NC)c4)cc3)ncc2F)c1	inactive
COc1cc(-c2cc(-c3ccc(N4CCNCC4)cc3)cnc2C)cc(OC)c1OC	inactive
O=C(c1ccc(F)c(F)c1Nc1ccc(I)cc1F)N1CC(O)([C@@H]2CCCCN2)C1	inactive
Cc1cc(C)c(-c2csc(NC(=O)c3ccccc3)n2)c(C)c1	inactive
CC(=O)C1=C(O)C2c3c[nH]c4cccc(c34)CC2C(C)(C)N(C)C1=O (stereo not given)	inactive
N#Cc1c[nH]c2c(C(=O)N3CCN(CCc4ccc(F)cc4)CC3)cccc12	inactive
Cc1[nH]c(/C=C2\C(=O)Nc3ccc(F)cc32)c(C)c1C(=O)NC[C@H](O)CN1CCOCC1	inactive
CN[C@@H]1[C@@H](O)[C@@H](O[C@@H]2[C@@H](O)[C@H](O[C@H]3O[C@@H]([C@@H](C)NC)CC[C@H]3N)[C@@H](N)C[C@H]2N)OC[C@]1(C)O	inactive
Fc1ccccc1CNCc1ccc(-c2ccnc3[nH]ccc23)cc1	inactive
CC[C@H](CO)Nc1nc(Nc2cccc(-c3ccccn3)c2)c2ncn(C(C)C)c2n1	inactive
COc1cc(N2CCN(C(C)=O)CC2)ccc1Nc1ncc(Cl)c(Nc2ccc(N3CCN(C(C)=O)CC3)cc2OC)n1	inactive

Structure (SMILES)	Potency
CC(C)c1ccc(NC(=O)C(c2ccccc2)N(C)C(=O)Cc2c[nH]c3ccccc23)cc1 (stereo not given)	79.4 µM (active)
CCN(CC)Cc1cccc(/C=C/c2nc3ccc(F)cc3c(=O)n2-c2ccccc2Cl)n1	inactive
CN(Cc1ccc(C(=O)O)cc1)c1ccc(OCc2c(-c3c(Cl)cccc3Cl)noc2C2CC2)nc1C(F)(F)F	2 µM (active)
COc1c(N2CC3CCCNC3C2)c(F)cc2c(=O)c(C(=O)O)cn(C3CC3)c12 (stereo not given)	inactive
CCC(C)n1cc(C)c2c(C(=O)NCc3c(C)cc(C)[nH]c3=O)cc(-c3ccc(N4CCNCC4)nc3)cc21 (stereo not given)	inactive
Cn1c(NC[C@@H](N)Cc2ccccc2)nc(-c2ccncc2)c(-c2ccc3ccccc3c2)c1=O	inactive
C=C(C)C(=O)O[C@H]1[C@H]2C(=C)C(=O)O[C@@H]2C[C@@H](C)[C@@H]2O[C@@H]2C(=O)[C@](C)(O)[C@@H]1OC(C)=O	inactive
C[C@@H]1CCNC(=O)c2cc3ccc(C(=O)Nc4nc5ccccc5n4CCCN(C)C)cc3n21	inactive
CCOC(=O)c1cccc(CNc2ccc(N(C)C(=O)Nc3ccccc3)cc2)c1	inactive
N#Cc1ccc2c(c1)CCN(CCC1CCC(NC(=O)c3ccnc4ccccc34)CC1)C2 (stereo not given)	inactive
C=C1C(=O)O[C@@H]2C[C@@H](C)[C@]34C[C@]5(C(=O)O[C@H]6CC(C)=C([C@H](C)CCCO)[C@H](OC(=O)C(C)CC)[C@H]65)[C@@H](C(C)=C3C[C@@H]12)[C@H]4OC(C)=O (stereo not given in full)	inactive
COc1ccc2c3ccnc4ccc(=O)n(c2c1)c43	inactive
CN(CCCNC(=O)c1ccc2nc3c(c(Cl)c2c1)CCCC3)Cc1ccccc1	inactive
COc1ccccc1-c1c[nH]c2ncc(-c3cncc(C(=O)N(C)C)c3)cc12	inactive
C=C1CC[C@@H]2[C@](C)(CO)[C@H](O)CC[C@@]2(C)[C@@H]1C/C=C1/C(=O)OC[C@@H]1O	inactive
O=[N+]([O-])c1ccc(-[n+]2nc(-c3ccccc3)nn2-c2ccc(I)cc2)cc1	inactive
COc1cc2nc(-c3cc(F)ccc3O)nc(N[C@@H]3CNC[C@H]3C(C)(C)O)c2cc1OC	inactive
C/C=C(/COC(=O)/C(C)=C/C)C(=O)OC/C=C/c1ccc(OC)cc1	inactive
CC(=O)c1c(OCCN2CCCCC2)c(OCCC(C)c2ccc(F)cc2)c2oc(C)nc2c1C (stereo not given)	inactive
CCN1CCN(Cc2ccc(-c3cc4c(NC(C)c5ccccc5)ncnc4[nH]3)cc2)CC1 (stereo not given)	inactive
